According to the supplement of paper PMC10849652:
Targets with a hit are over-represented here; the source holds about 8,800 in all. About 0.5% of all pairs of compound and target were hits. Unmarked numbers belong to inactive results.

Tests used:
Test in all cases: log2 fold change, soluble protein after heating vs DMSO (PISA); higher = thermal stabilisation; K562 lysate, 10 uM; active = over 0.2 and 3.5 SD of the protein, either way, in both replicates (recomputed)
erlotinib = compound: C#Cc1cccc(Nc2ncnc3cc(OCCOC)c(OCCOC)cc23)c1 [erlotinib]
Outline: (§1)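 To prepare the extract, K562 pellets were dounce-homogenised in PBS pH 7.4 with 1 mM MgCl2, giving crude material at 1 mg/mL protein. This was treated with 10 μM compound for 30 min, then heated in aliquots for 3 min over 48°C-58°C before pooling and addition of NP-40 to 0.5% at 4°C. Centrifugation at 21,000xg for 90 min left soluble protein in the supernatant, which TMTpro 16plex LC-MS/MS quantified with equalised channel sums. Results are log-two fold changes in thermal stability compared with solvent controls, from duplicates.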

[1] = compound: C/C(=N\NC(=O)C1=CC(=CC=C1)S(=O)(=O)N2CCOCC2)/C3=C(C=CC(=C3)Cl)O
Outline: as §1

[2] = compound: C1=CC(=CC=C1C2=NC3=C(N2)C=C(C=C3)C(=O)N)OC4=CC=C(C=C4)Cl
Outline: as §1

[3] = compound: C1=CC2=C(C=CC(=C2)/C=C\3/C(=O)NC(=NCC4=CC=CS4)S3)N=C1
Outline: as §1

[4] = compound: C1=CC2=NC=CN=C2C=C1/C=C/3\C(=O)NC(=O)S3
Outline: as §1

[5] = compound: C1=CC=C(C=C1)C2=NC(=C(N2)C3=CC=NC=C3)C4=CC(=C(C=C4)Cl)O
Outline: as §1

[6] = compound: C1=CC=C2C(=C1)C3=NNC4=CC=CC(=C43)C2=O
Outline: as §1

[7] = compound: C1CCN(C1)C(=O)NC2=CC=CC(=C2)NC3=NC=C(C(=N3)NCCC4=CN=CN4)Br
Outline: as §1

[8] = compound: C1CN(CCC1(CC2=CC=C(C=C2)Cl)N)C3=NC=NC4=C3C=CN4
Outline: as §1

IRAK-1-4 Inhibitor I = compound: C1COCCN1CCN2C3=CC=CC=C3N=C2NC(=O)C4=CC(=CC=C4)[N+](=O)[O-] [IRAK-1-4 Inhibitor I]
Outline: as §1

ibrutinib = compound: C=CC(=O)N1CCC[C@@H](n2nc(-c3ccc(Oc4ccccc4)cc3)c3c(N)ncnc32)C1 [ibrutinib]
Outline: as §1

[9] = compound: CC(=O)c1cnc2ccc(-c3cc(Cl)c(O)c(Cl)c3)nc2c1N[C@H]1CC[C@H](CN(C)C)CC1
Outline: as §1

ralimetinib = compound: CC(C)(C)Cn1c(N)nc2ccc(-c3[nH]c(C(C)(C)C)nc3-c3ccc(F)cc3)nc21 [ralimetinib]
Outline: as §1

[10] = compound: CC(C)(O)CC(=O)NCCn1ccc2ncnc(Nc3ccc(Oc4cccc(C(F)(F)F)c4)c(Cl)c3)c21
Outline: as §1

[11] = compound: CC(C)C1=C2N=C(C=C(N2N=C1)NCC3=CC=CC=C3)NCCCCCCN
Outline: as §1

[12] = compound: CC1=C(C(CC(=O)N1)C2=CC=C(C=C2)C(F)(F)F)C(=O)NC3=C(C=C4C(=C3)C=NN4)F
Outline: as §1

[13] = compound: CC1=C(C2=C(C=C1)C(=O)C3=CC=CC=C3N2CCCN)C
Outline: as §1

[14] = compound: CC1=C(C=C(C=C1)NC(=O)C2=CC(=CC=C2)C(C)(C)C#N)NC3=CC4=C(C=C3)N=CN(C4=O)C
Outline: as §1

[15] = compound: CC1=C(C=C(C=C1)NC(=O)C2=CC(=CC=C2)N(C)C)NC(=O)C3=CC=C(C=C3)O
Outline: as §1

[16] = compound: CC1=CC=C(C=C1)SC2=C3C=C(SC3=CN=C2)C(=O)N
Outline: as §1

Chain of UniProt Q99541 (Q99541 whole entry, looked up): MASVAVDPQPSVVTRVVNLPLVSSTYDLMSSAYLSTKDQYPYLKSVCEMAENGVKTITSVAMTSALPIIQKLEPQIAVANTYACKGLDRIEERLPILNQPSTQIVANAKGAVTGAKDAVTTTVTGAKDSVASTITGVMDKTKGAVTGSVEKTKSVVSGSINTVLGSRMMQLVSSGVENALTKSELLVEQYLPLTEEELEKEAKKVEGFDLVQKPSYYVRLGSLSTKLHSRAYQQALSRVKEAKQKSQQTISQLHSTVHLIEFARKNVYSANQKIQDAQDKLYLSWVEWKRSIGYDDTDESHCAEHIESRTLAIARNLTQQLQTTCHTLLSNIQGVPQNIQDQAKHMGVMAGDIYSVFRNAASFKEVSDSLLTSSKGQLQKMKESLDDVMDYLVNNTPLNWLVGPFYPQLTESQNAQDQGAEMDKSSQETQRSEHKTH
Chain of UniProt Q96CD2 (Q96CD2 whole entry, looked up): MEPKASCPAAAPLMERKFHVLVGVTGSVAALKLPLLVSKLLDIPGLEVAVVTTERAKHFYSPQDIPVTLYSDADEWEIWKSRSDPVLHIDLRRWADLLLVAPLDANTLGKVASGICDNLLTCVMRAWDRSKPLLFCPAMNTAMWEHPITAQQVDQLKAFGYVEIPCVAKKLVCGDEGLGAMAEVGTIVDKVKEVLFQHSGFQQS
Chain of UniProt Q9H4Z3 (Q9H4Z3 whole entry, looked up): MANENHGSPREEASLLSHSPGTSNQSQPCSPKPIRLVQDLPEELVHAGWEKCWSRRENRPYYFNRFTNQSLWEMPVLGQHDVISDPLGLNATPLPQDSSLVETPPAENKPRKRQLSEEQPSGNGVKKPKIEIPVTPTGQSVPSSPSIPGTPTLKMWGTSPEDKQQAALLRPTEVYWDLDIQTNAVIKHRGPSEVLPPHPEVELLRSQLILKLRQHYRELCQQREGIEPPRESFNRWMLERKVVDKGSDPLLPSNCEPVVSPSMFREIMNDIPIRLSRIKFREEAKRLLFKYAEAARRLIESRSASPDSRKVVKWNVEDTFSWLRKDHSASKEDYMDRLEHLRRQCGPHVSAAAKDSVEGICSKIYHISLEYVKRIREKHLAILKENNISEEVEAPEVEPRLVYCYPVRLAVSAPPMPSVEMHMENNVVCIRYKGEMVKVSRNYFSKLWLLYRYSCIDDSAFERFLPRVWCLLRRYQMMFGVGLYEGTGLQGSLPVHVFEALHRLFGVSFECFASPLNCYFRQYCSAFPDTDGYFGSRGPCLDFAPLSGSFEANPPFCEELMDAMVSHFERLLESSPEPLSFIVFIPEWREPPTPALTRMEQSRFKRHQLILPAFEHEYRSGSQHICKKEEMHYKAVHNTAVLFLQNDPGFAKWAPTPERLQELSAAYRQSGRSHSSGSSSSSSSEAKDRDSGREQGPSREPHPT
Chain of UniProt P29350 (P29350 whole entry, looked up): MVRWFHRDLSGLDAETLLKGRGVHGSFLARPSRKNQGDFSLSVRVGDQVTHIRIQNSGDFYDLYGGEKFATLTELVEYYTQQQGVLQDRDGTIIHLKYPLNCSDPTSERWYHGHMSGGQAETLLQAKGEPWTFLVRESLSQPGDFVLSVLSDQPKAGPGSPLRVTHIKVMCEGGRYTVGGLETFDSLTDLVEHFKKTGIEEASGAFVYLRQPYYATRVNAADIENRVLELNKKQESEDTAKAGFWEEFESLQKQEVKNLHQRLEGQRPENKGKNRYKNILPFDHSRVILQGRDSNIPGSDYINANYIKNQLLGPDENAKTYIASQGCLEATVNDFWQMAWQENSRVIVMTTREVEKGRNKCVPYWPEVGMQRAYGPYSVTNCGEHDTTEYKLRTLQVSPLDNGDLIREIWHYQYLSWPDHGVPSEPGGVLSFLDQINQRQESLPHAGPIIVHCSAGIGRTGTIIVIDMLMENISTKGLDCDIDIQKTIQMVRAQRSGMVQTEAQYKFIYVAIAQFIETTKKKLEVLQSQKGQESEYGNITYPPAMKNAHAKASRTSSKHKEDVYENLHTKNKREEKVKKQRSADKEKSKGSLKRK
Chain of UniProt P78356 (P78356 whole entry, looked up): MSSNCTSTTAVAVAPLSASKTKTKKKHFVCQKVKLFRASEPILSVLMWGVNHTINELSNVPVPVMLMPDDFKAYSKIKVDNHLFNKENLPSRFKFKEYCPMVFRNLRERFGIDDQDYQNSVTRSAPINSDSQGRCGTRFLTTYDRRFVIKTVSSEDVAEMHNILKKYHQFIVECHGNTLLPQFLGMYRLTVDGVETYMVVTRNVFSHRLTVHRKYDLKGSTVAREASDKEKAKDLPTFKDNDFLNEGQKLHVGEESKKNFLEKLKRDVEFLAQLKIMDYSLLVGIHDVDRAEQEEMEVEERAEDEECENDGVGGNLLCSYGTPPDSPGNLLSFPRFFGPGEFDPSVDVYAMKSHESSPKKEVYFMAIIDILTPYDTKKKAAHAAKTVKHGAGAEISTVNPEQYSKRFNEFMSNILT
Chain of UniProt O00408 (O00408 whole entry, looked up): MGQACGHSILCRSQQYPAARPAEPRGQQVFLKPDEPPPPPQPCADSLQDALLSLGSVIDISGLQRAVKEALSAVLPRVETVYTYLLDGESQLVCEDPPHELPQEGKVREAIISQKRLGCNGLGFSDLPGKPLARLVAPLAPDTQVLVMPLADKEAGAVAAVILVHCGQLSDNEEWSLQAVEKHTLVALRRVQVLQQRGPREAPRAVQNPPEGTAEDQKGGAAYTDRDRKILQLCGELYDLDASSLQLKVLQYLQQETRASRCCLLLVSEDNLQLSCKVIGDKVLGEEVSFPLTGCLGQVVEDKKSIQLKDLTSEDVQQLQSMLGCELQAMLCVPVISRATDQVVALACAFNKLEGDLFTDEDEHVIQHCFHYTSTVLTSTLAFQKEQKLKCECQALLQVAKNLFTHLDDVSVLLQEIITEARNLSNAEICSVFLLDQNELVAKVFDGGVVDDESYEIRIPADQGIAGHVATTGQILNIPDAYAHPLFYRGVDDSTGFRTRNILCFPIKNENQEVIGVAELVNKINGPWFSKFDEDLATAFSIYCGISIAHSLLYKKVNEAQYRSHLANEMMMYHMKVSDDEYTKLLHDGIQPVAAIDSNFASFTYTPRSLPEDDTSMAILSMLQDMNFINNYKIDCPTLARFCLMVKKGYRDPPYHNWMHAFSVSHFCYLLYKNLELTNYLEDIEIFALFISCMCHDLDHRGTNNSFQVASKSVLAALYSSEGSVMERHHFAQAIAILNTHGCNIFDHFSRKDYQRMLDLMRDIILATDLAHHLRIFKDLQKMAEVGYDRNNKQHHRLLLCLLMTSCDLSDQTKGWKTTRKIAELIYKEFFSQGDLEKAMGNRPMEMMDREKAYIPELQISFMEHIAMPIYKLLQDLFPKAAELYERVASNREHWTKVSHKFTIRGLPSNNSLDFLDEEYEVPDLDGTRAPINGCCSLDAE
Chain of UniProt Q96S99 (Q96S99 whole entry, looked up): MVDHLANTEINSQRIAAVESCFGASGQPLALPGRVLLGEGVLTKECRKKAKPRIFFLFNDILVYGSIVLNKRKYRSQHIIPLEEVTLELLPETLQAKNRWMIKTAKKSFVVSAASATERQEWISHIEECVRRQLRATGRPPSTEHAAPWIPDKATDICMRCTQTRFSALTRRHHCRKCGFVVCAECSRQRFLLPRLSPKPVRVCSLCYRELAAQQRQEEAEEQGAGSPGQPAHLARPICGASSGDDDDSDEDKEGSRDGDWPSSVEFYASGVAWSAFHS
Chain of UniProt P67775 (P67775 whole entry, looked up): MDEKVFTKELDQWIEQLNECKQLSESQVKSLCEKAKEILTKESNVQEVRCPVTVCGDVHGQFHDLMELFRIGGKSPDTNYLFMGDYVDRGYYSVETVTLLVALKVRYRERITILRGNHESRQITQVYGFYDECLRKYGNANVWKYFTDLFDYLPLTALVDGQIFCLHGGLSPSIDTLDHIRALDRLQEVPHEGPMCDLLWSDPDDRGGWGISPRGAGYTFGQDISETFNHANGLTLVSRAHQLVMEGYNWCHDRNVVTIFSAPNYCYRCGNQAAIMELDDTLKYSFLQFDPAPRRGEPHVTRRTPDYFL
Chain of UniProt Q9Y6I8 (Q9Y6I8 whole entry, looked up): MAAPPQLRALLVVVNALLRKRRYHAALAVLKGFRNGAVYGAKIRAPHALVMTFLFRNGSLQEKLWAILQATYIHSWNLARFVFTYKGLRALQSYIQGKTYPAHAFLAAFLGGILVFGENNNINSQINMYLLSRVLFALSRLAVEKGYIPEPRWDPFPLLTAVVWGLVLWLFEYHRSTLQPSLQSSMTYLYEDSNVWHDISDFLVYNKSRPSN
Chain of UniProt Q9H0N5 (Q9H0N5 whole entry, looked up): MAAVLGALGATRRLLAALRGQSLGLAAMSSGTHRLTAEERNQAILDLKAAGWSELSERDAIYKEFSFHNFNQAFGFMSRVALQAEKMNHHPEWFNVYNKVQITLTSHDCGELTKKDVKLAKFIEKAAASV

Target | log2 fold change (erlotinib) | log2 fold change [1] | log2 fold change [2] | log2 fold change [3] | log2 fold change [4] | log2 fold change [5] | log2 fold change [6] | log2 fold change [7] | log2 fold change [8] | log2 fold change (IRAK-1-4 Inhibitor I) | log2 fold change (ibrutinib) | log2 fold change [9] | log2 fold change (ralimetinib) | log2 fold change [10] | log2 fold change [11] | log2 fold change [12] | log2 fold change [13] | log2 fold change [14] | log2 fold change [15] | log2 fold change [16]
PTPN6 isoform 4 (UniProt P29350) | 0.054 | 0.097 | -0.03 | -0.05 | 0.047 | 0.04 | 0.033 | -0.078 | -0.224 | -0.073 | 0.051 | -0.077 | 0.045 | -0.026 | 0.019 | 0 | -0.081 | -0.031 | 0.011 | 0.054
PLEKHF1 (UniProt Q96S99) | 0.027 | 0.032 | -0.067 | 0.006 | 0.05 | 0.017 | -0.019 | -0.032 | 0.029 | -0.024 | -0.004 | 0.015 | 0.053 | -0.042 | 0.002 | -0.069 | -0.025 | -0.002 | -0.017 | 0.015
PCIF1 (UniProt Q9H4Z3) | -0.011 | 0.067 | -0.008 | 0.042 | 0.102 | -0.015 | 0.014 | -0.011 | -0.033 | -0.041 | 0.019 | 0.019 | 0.091 | 0.017 | 0 | 0.002 | 0.037 | -0.033 | 0.025 | -0.029
PCBP2 isoform 8 (UniProt Q15366) | 0.118 | -0.287 | 0.024 | 0.001 | -0.039 | 0.087 | -0.041 | -0.088 | 0.01 | 0.018 | 0.15 | 0.003 | -0.003 | -0.041 | -0.005 | -0.011 | -0.007 | 0.071 | -0.05 | -0.043
PFKFB3 isoform 4 (UniProt Q16875) | -0.006 | -0.021 | 0.028 | -0.033 | 0.011 | -0.034 | -0.035 | 0.032 | 0.002 | 0.004 | -0.015 | 0.11 | 0.044 | -0.003 | 0 | 0.027 | 0.003 | 0.011 | -0.019 | 0.148
PPP2R5C isoform 4 (UniProt Q13362) | 0.025 | -0.048 | -0.054 | -0.012 | -0.009 | 0.044 | -0.01 | 0.046 | 0.08 | 0.002 | 0.023 | -0.011 | -0.089 | -0.05 | -0.032 | -0.003 | 0.095 | 0.05 | 0.012 | 0.001
PRKCA (UniProt P17252) | 0.031 | -0.086 | -0.019 | 0.108 | 0 | 0.044 | -0.088 | -0.037 | 0.044 | 0.005 | 0.015 | 0.366 (active) | -0.012 | 0.069 | 0.032 | -0.015 | -0.094 | -0.002 | 0.033 | -0.045
PDE2A (UniProt O00408) | -0.015 | 0.082 | 0.12 | -0.337 | -0.055 | 0.249 | -0.257 | 0.001 | -0.027 | 0.18 | -0.008 | -0.148 | -0.202 | -0.107 | -0.045 | -0.018 | 0.025 | -0.038 | 0.01 | -0.11
PCBD2 (UniProt Q9H0N5) | -0.012 | -0.033 | 0.044 | -0.022 | 0.079 | 0.005 | -0.014 | -0.018 | -0.015 | -0.01 | 0.035 | 0.02 | 0.051 | -0.08 | 0.033 | 0.025 | 0.022 | 0.027 | -0.007 | -0.03
PPCDC (UniProt Q96CD2) | -0.019 | 0.075 | 0.033 | -0.115 | 0.004 | 0.002 | -0.115 | -0.05 | 0.084 | 0.023 | 0.016 | 0.023 | 0.067 | -0.157 | 0.064 | -0.023 | -0.033 | 0.019 | -0.041 | 0.003
PXMP4 (UniProt Q9Y6I8) | 0.024 | 0.068 | 0.084 | -0.053 | 0.013 | 0.053 | -0.038 | 0.043 | 0.022 | 0.016 | -0.022 | 0 | 0.012 | -0.076 | -0.18 | -0.008 | 0.066 | 0.234 | -0.007 | 0.023
PPP3CA isoform 2 (UniProt Q08209) | -0.005 | -0.037 | 0.045 | -0.036 | -0.014 | 0.014 | -0.006 | 0.082 | -0.026 | -0.01 | 0.017 | 0.012 | -0.01 | -0.052 | -0.014 | 0 | -0.03 | 0.03 | 0.028 | -0.012
PIP4K2B (UniProt P78356) | 0.038 | -0.193 | -0.021 | 0.012 | 0.096 | 0.067 | 0.013 | 0.032 | -0.02 | -0.019 | -0.002 | 0.043 | 0.016 | 0.023 | -0.032 | -0.043 | -0.022 | 0.087 | -0.044 | -0.031
PLIN2 (UniProt Q99541) | 0.013 | 0.024 | -0.093 | 0.004 | 0.028 | -0.015 | -0.045 | 0.021 | -0.042 | 0 | 0.015 | 0.031 | -0.014 | -0.022 | -0.001 | 0.069 | -0.007 | 0.016 | 0.025 | 0
PSMB9 (UniProt P28065) | 0.02 | -0.112 | 0.008 | -0.062 | -0.08 | -0.061 | 0.033 | -0.084 | 0.084 | -0.048 | -0.073 | -0.196 | 0.052 | -0.01 | 0.011 | 0.003 | -0.047 | 0.096 | -0.027 | -0.178
PPP2CA (UniProt P67775) | -0.088 | 0.134 | -0.057 | -0.045 | -0.007 | 0.064 | 0.016 | 0.106 | -0.027 | -0.041 | 0.042 | 0.009 | 0.007 | 0.083 | -0.012 | -0.017 | -0.034 | -0.047 | -0.003 | 0.036
